The values that follow come from paper PMC7862700, “An all-to-all approach to the identification of sequence-specific readers for epigenetic DNA modifications on cytosine”.

Assay in all cases: DAPPL (digital affinity profiling via proximity ligation, sequencing); 10 mM Tris-HCl pH 7.5, 50 mM NaCl, 1 mM DTT, 4% glycerol, room temperature, 30 min; GST-TFs on glutathione beads, 16-mer random dsDNA library, 0.1% formaldehyde crosslink after washing; high values mean tight binding
For experiment [1], the target named is T1, FLI1 (Homo sapiens, UniProt Q01543 1-452).
T1 sequence: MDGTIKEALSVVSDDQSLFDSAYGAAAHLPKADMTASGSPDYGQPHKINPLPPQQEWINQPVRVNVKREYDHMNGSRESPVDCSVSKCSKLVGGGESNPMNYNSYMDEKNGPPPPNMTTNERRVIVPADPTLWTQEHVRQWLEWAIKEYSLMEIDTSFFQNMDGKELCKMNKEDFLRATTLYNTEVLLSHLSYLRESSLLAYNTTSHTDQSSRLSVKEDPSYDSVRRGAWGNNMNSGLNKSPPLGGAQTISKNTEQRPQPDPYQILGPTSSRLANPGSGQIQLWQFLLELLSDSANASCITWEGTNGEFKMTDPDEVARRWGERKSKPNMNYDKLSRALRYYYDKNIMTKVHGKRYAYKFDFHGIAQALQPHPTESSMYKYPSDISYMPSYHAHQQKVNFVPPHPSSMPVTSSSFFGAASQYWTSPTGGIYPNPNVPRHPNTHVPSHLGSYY
To be noted: protein: recombinant; tags: N-terminal GST; dsDNA, one strand shown. Put shortly:
(§1)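 Pools were built from human transcription factors expressed in yeast as GST fusions, captured on glutathione beads and DNA-barcoded, along with a tag-only sample. Incubation with 200 nmole of a 16-mer random double-stranded DNA library lasted 30 min at room temperature in Tris/NaCl/DTT/glycerol buffer, and was followed by washing, 0.1% formaldehyde crosslinking, proximity ligation, PCR amplification and Illumina NextSeq500 sequencing. Binding signal is the quotient of each hexamer's read frequency for a factor and its frequency for the tag-only sample.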

Experiment [2] has as its target T2, ELK1 (Homo sapiens, UniProt P19419 1-428).
T2 sequence: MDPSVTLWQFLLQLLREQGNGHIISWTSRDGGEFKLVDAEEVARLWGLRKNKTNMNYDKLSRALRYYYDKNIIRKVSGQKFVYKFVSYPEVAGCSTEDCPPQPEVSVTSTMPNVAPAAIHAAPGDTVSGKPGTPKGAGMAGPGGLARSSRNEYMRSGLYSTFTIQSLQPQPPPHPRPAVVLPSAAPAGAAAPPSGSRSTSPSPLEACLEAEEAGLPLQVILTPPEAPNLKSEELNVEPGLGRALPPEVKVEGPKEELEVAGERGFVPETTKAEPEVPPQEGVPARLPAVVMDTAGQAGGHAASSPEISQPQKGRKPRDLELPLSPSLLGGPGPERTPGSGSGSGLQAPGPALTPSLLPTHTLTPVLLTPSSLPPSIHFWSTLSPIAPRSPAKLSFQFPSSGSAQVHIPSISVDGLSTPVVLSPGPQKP
As to conditions: protein: recombinant; tags: N-terminal GST; dsDNA, one strand shown. Put shortly: as §1

The target of experiment [3] is T3, GABPA (Homo sapiens, UniProt Q06546 1-454).
T3 sequence: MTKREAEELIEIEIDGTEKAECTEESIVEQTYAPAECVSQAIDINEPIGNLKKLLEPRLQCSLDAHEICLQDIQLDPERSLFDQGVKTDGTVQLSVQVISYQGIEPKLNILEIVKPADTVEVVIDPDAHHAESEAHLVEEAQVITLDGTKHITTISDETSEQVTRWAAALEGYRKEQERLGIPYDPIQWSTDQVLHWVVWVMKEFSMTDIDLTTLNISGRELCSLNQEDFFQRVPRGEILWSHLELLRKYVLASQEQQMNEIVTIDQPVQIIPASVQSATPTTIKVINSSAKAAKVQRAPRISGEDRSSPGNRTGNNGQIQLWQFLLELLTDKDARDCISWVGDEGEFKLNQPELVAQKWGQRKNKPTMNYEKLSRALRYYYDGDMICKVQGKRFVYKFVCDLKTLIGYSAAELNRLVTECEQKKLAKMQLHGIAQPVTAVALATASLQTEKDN
To be noted: protein: recombinant; tags: N-terminal GST; dsDNA, one strand shown. Put shortly:
as §1

Experiment [4] addresses T4, ERG (Homo sapiens, UniProt P11308 1-479).
T4 sequence: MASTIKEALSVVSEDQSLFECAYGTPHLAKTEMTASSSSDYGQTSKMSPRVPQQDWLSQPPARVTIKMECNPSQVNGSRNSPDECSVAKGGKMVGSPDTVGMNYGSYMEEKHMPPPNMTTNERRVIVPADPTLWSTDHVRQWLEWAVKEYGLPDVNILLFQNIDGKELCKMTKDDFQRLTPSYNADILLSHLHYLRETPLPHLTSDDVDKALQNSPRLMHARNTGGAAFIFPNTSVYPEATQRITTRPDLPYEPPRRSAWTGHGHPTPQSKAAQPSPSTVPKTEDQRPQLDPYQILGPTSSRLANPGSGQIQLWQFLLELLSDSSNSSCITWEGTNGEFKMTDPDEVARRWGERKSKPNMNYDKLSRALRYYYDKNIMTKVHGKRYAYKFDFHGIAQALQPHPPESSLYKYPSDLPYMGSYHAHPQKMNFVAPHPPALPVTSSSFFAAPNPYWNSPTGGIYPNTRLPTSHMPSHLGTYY
To be noted: protein: recombinant; tags: N-terminal GST; dsDNA, one strand shown. Put shortly:
as §1

Experiment [5] has as its target ELF1 (Homo sapiens, UniProt P32519 1-619). To be noted: protein: recombinant; tags: N-terminal GST; dsDNA, one strand shown. Put shortly:
as §1

For experiment [6], the target named is T5, EHF (Homo sapiens, UniProt Q9NZC4 1-300).
T5 sequence: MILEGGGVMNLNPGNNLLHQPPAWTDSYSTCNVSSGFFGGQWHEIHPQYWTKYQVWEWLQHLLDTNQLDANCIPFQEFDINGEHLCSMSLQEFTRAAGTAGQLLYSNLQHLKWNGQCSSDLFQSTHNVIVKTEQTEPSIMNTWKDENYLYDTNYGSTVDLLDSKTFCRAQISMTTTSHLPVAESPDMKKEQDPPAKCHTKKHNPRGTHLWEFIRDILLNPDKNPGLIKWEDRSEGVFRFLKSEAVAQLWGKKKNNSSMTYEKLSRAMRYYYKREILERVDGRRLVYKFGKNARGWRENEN
As to conditions: protein: recombinant; tags: N-terminal GST; dsDNA, one strand shown. Put shortly:
as §1

Experiment [7] deals with SPI1 (Homo sapiens, UniProt P17947 1-270). To be noted: protein: recombinant; tags: N-terminal GST; dsDNA, one strand shown. Put shortly:
as §1

Experiment [8] addresses SPIB (Homo sapiens, UniProt Q01892 1-262). As to conditions: protein: recombinant; tags: N-terminal GST; dsDNA, one strand shown. The method, boiled down:
as §1

In experiment [9] the target is T6, ELK3 (Homo sapiens, UniProt P41970 1-407).
T6 sequence: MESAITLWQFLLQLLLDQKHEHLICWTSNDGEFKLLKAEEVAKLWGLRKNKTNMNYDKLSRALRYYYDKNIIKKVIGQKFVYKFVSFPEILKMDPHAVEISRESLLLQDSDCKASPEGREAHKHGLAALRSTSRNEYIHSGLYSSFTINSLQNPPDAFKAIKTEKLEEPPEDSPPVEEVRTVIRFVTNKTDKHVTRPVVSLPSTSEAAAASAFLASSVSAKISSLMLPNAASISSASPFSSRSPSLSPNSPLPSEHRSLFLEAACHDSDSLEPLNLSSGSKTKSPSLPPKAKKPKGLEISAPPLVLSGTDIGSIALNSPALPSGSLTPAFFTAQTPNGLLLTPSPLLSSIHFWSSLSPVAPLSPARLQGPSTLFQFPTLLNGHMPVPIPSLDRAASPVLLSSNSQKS
To be noted: protein: recombinant; tags: N-terminal GST; dsDNA, one strand shown. Put shortly: as §1

The target of experiment [10] is T7, FEV (Homo sapiens, UniProt Q99581 1-238).
T7 sequence: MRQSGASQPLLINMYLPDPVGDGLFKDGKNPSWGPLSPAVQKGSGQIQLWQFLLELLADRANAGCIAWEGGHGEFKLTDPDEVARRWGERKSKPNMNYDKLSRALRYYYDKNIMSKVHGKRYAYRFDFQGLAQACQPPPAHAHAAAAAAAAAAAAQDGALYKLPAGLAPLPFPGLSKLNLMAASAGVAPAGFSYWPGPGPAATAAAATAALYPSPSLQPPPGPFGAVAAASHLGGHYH
To be noted: protein: recombinant; tags: N-terminal GST; dsDNA, one strand shown. Put shortly:
as §1

The target in experiment [11] is ETV5 (Homo sapiens, UniProt P41161 1-510). As to conditions: protein: recombinant; tags: N-terminal GST; dsDNA, one strand shown. The method, boiled down: as §1
Sequence of ETV5 (P41161 whole entry): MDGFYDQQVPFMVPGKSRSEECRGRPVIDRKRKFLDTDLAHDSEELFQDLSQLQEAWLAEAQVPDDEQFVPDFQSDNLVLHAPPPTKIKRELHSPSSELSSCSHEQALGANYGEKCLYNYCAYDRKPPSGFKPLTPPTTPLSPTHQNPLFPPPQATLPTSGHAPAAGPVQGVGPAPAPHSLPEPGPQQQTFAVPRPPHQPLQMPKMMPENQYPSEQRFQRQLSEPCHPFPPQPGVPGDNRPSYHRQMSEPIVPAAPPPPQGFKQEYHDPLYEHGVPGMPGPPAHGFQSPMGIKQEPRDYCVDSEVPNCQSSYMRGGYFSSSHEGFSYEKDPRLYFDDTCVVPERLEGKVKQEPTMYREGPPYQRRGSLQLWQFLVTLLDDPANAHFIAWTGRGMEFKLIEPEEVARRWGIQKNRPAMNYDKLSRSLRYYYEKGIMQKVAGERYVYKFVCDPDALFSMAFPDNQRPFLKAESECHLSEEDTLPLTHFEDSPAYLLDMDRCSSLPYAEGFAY
The target in experiment [12] is HSF1 (Homo sapiens, UniProt Q00613 1-529). As to conditions: protein: recombinant; tags: N-terminal GST; chain copies: 3; dsDNA, one strand shown. Put shortly:
as §1

The target in experiment [13] is T8, SPIC (Homo sapiens, UniProt Q8N5J4 1-248).
T8 sequence: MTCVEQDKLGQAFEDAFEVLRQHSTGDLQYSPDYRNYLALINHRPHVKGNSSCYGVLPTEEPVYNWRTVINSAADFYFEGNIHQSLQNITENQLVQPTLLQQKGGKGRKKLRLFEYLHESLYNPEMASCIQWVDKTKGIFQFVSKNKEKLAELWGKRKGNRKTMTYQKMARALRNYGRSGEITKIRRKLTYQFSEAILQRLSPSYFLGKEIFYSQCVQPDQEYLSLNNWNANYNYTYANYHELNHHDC
As to conditions: protein: recombinant; tags: N-terminal GST; dsDNA, one strand shown. Put shortly: as §1

Experiment [14] addresses ELF4 (Homo sapiens, UniProt Q99607 1-663). As to conditions: protein: recombinant; tags: N-terminal GST; dsDNA, one strand shown. Put shortly: as §1
Experiment [15] addresses T9, ELK4 (Homo sapiens, UniProt P28324-2 1-405).
T9 sequence: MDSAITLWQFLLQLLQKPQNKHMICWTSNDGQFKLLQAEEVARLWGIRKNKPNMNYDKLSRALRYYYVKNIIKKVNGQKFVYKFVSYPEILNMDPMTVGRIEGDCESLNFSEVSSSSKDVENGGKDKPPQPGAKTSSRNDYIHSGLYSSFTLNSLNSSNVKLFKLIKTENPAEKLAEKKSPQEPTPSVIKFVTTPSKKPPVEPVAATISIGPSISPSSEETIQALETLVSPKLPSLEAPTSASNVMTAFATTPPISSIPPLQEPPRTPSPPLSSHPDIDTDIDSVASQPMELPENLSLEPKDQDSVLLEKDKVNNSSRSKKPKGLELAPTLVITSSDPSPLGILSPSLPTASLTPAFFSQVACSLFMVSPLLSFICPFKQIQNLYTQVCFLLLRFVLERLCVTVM
To be noted: protein: recombinant; tags: N-terminal GST; dsDNA, one strand shown. The method, boiled down:
as §1

For experiment [16], the target named is T10, ETV2 (Homo sapiens, UniProt O00321 1-342).
T10 sequence: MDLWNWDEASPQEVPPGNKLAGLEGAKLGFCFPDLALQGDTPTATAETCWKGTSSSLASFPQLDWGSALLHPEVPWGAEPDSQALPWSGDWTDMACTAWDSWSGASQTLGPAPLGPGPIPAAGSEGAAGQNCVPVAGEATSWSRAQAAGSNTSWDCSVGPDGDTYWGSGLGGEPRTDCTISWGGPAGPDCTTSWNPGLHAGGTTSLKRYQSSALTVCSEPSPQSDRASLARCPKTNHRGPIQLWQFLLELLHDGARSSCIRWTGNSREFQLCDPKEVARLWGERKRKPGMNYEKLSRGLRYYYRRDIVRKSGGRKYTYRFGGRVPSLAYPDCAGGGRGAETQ
As to conditions: protein: recombinant; tags: N-terminal GST; dsDNA, one strand shown. The method, boiled down: as §1

For experiment [17], the target named is T11, ELF3 (Homo sapiens, UniProt P78545 1-371).
T11 sequence: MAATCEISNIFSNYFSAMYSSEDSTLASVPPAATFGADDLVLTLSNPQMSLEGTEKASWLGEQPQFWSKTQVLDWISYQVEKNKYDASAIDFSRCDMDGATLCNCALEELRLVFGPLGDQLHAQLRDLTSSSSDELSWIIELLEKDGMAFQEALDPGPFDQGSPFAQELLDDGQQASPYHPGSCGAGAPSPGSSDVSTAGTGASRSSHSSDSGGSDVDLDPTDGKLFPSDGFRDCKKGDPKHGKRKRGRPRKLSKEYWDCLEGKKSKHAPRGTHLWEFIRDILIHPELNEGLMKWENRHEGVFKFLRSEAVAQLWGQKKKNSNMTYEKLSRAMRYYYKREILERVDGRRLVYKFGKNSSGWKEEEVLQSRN
To be noted: protein: recombinant; tags: N-terminal GST; dsDNA, one strand shown. The method, boiled down: as §1

The target in experiment [18] is ETV1 (Homo sapiens, UniProt P50549 1-477). To be noted: protein: recombinant; tags: N-terminal GST; dsDNA, one strand shown. Put shortly: as §1
Sequence of ETV1 (P50549 whole entry): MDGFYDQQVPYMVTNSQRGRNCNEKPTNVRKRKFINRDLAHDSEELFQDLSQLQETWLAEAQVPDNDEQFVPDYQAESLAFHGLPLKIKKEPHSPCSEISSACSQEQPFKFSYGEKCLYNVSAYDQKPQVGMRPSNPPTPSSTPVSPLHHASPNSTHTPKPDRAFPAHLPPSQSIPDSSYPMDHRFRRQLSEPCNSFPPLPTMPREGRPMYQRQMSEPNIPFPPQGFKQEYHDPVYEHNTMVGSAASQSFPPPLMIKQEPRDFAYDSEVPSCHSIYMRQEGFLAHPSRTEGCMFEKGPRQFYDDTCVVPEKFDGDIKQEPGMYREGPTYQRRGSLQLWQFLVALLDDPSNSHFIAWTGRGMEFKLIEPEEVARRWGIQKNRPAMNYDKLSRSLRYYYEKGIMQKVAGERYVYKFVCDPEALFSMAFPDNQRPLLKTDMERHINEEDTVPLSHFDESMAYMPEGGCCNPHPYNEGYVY

Sequence of ELF1 (P32519 whole entry): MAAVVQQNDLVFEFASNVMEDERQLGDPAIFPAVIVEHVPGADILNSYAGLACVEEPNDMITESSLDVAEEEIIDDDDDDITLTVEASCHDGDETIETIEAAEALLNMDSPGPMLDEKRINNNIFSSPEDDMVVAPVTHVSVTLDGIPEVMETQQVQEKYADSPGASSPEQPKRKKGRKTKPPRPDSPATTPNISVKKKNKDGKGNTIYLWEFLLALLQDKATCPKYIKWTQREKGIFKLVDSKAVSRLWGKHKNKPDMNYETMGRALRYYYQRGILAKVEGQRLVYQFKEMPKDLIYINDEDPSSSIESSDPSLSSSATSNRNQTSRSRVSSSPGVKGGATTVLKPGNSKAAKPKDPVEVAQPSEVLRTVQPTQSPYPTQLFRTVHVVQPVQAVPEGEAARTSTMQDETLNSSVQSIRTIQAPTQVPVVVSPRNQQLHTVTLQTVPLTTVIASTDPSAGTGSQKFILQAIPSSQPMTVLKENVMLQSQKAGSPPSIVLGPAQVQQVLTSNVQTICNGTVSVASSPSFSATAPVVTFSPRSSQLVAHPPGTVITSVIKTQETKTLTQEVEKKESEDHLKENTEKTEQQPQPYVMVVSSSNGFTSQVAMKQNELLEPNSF
Sequence of SPIB (Q01892 whole entry): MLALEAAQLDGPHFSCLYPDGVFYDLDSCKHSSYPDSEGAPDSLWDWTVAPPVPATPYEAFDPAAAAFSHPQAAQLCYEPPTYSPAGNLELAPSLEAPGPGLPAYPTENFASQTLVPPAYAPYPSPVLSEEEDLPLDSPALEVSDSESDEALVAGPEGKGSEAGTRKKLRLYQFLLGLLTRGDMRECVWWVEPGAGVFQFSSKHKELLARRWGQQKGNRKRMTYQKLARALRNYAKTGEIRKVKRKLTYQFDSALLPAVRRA
Sequence of ELF4 (Q99607 whole entry): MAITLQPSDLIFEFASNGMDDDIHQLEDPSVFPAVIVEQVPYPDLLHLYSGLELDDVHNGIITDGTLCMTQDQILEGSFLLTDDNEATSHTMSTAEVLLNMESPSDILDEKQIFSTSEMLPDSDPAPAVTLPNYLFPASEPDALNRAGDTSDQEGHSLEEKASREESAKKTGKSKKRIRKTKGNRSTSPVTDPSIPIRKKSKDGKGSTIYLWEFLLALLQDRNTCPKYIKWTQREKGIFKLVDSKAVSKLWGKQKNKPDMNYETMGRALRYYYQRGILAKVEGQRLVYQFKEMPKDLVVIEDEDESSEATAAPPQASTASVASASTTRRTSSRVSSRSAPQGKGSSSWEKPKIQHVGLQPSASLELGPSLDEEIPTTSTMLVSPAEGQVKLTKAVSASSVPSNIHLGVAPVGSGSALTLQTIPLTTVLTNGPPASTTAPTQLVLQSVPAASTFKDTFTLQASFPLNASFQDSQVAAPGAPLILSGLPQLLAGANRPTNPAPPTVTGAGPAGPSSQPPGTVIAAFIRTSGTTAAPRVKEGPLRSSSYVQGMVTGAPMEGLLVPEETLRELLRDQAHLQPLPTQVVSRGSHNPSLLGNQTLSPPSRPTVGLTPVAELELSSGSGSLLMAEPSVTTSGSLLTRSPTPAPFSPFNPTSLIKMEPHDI
Sequence of HSF1 (Q00613 whole entry): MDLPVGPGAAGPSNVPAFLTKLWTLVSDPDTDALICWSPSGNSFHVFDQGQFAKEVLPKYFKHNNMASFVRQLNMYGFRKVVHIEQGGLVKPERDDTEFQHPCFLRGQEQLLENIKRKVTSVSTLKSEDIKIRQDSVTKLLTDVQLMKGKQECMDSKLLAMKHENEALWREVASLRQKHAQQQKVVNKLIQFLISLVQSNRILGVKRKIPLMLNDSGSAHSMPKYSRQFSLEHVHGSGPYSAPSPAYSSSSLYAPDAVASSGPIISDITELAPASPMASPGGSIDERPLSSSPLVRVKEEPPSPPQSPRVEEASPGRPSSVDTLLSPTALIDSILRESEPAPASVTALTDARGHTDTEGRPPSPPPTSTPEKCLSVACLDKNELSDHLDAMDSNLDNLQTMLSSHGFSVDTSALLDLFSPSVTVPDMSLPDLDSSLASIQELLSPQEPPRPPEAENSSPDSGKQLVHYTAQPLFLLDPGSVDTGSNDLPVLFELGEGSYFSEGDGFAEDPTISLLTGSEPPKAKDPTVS

GCACTC: the binding signal was 1.29 fold enrichment (6-mer frequency, TF over GST control) in [1]; 1.5 fold enrichment (6-mer frequency, TF over GST control) in experiment [2]; 1.32 fold enrichment (6-mer frequency, TF over GST control) in experiment [3]; 1.31 fold enrichment (6-mer frequency, TF over GST control) in [4]; 1.33 fold enrichment (6-mer frequency, TF over GST control) in [5]; 1.37 fold enrichment (6-mer frequency, TF over GST control) in [6]. Also, the binding signal was 1.35 fold enrichment (6-mer frequency, TF over GST control) in [7]; 1.35 fold enrichment (6-mer frequency, TF over GST control) in experiment [8]; 1.28 fold enrichment (6-mer frequency, TF over GST control) in [9]; 1.31 fold enrichment (6-mer frequency, TF over GST control) in [10]; 1.38 fold enrichment (6-mer frequency, TF over GST control) in [11]; 1.06 fold enrichment (6-mer frequency, TF over GST control) in experiment [12]. Moreover, the binding signal is 1.25 fold enrichment (6-mer frequency, TF over GST control) in [13]; 1.31 fold enrichment (6-mer frequency, TF over GST control) in experiment [14]; 1.33 fold enrichment (6-mer frequency, TF over GST control) in experiment [15]; 1.36 fold enrichment (6-mer frequency, TF over GST control) in experiment [16]; 1.41 fold enrichment (6-mer frequency, TF over GST control) in experiment [17]; 1.33 fold enrichment (6-mer frequency, TF over GST control) in experiment [18].
